Sampled rows, rich in hits. Any-hit rate of the full collection: about 4.1%.
PRMT1 inh = PRMT1 (human) inhibition, primary screen. Q99873. recombinant PRMT1, activity-based probe fluorescence polarization. inhibition, % at 2.79 µM. hit rate 1.3% among 370,000. AID 652257;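 active means inhibition above about 21% made by adding two undisclosed values, limit read from the data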
rCAG RNA binder = r(CAG) repeat RNA binding. inhibition, % at 3 µM. TO-PRO-1 dye displacement fluorescence. hit rate 1.3% among 370,000;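 active means inhibition above the plate cutoff, the mean of all test compounds on that plate plus 3 SD, cut at about 35% in these data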;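 further: 0% = DMSO alone and 100% = 100 µM mitoxantrone as full dye displacement; higher means more dye released from RNA so lower well fluorescence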
UHRF1 binding = UHRF1 methyl-DNA binding inhibition | Q96T88 | UHRF1 binding to methylated oligo, TR-FRET | inhibition, % at 4.4 µM | hit rate 0.75% among 370,000 | AID 687016; in the data active means inhibition above about 21%;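 further: UHRF1 SRA domain binding a hemimethylated CpG hairpin DNA probe; 0% = median of test compound wells and 100% = reference inhibitor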
MBD2 DNA inh = inhibitors of human MBD2 binding to methylated oligonucleotide | Q9UBB5 | TR-FRET | inhibition, % at 4.4 µM | hit rate 0.31% among 370,000 | AID 686964; in the data active means inhibition above about 13%
LEDGF integ inh = blocks HIV-1 LEDGF/p75-dependent DNA integration. hit rate 0.64% among 370,000. inhibition, % at 3.7 µM. TR-FRET IN-LEDGF/p75 DNA integration, Eu/Cy5;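 active means inhibition above the screen-wide mean plus 3 SD, cut at about 13% in these data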;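 further: signal is the Cy5 over europium emission ratio at 671 and 618 nm; 0% = plate median of compound wells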
ABHD5-PLIN5 inh = inhibitors of human ABHD5-perilipin-5 interaction; Q00G26+Q8WTS1; Split G. princeps luciferase complementation, luminescence, 4 h; inhibition, % at 4 µM; hit rate 0.78% among 360,000;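 active means inhibition above the mean inhibition across every tested compound plus 3 SD, cut at about 22% in these data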;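 further: 0% = DMSO only wells and the 100% control is not disclosed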
Target sequence (Q00G26 whole entry, looked up): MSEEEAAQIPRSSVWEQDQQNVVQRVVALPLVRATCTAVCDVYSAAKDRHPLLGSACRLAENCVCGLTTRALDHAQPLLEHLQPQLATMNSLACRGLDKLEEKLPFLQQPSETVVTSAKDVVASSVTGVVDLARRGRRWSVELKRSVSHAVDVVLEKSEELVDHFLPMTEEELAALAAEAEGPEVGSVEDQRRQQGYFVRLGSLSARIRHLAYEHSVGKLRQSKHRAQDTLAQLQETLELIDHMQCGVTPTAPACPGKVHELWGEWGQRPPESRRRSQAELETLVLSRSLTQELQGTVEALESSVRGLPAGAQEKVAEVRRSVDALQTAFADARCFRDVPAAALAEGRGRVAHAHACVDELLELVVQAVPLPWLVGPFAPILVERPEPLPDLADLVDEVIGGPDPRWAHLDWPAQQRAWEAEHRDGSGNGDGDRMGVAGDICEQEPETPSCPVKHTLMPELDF
Target sequence (Q8WTS1 whole entry, looked up): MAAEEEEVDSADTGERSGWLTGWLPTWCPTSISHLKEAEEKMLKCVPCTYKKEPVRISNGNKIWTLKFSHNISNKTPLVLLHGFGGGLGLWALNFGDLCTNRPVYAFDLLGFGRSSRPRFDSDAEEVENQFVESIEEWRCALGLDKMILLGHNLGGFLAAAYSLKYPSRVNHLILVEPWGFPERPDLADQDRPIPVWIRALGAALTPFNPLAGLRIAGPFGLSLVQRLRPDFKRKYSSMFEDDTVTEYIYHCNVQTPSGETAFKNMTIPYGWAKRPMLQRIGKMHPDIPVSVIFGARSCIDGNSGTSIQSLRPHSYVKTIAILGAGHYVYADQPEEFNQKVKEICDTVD
PRMT1 confirm = confirmation of human PRMT1 inhibitors. shares compounds with PRMT1 inh. recombinant His-PRMT1, activity-based probe fluorescence polarization. inhibition, % at 2.79 µM. hit rate 42% among 3,300;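 active means mean inhibition across replicates above the hit cutoff derived for the earlier primary screen, cut at about 22% in these data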
* = called active by the depositor.

COc1ccc(NC(=O)CC2Sc3ncnn3C2=O)cc1 (centres undefined) was read as PRMT1 inh 86*, rCAG RNA binder 4, UHRF1 binding 2, MBD2 DNA inh 3, LEDGF integ inh -1, ABHD5-PLIN5 inh 10 and PRMT1 confirm 25*.
For COc1ccc(-c2ccc(C(=O)C3CC3)cc2)cc1 the results were PRMT1 inh 2, rCAG RNA binder -1, UHRF1 binding 6, MBD2 DNA inh 2, LEDGF integ inh -2 and ABHD5-PLIN5 inh 1.
`O=C(OCc1cn(Cc2ccccc2C(F)(F)F)nn1)N1CCOCC1` gave PRMT1 inh -4, rCAG RNA binder 0, UHRF1 binding 8, MBD2 DNA inh -2 and LEDGF integ inh 2.
Screening Cc1ccc2nc(-c3cccc(Cl)c3)c(Cc3ccccc3)n2c1 returned PRMT1 inh -5, rCAG RNA binder 7, UHRF1 binding 13, MBD2 DNA inh -3, LEDGF integ inh 1 and ABHD5-PLIN5 inh -5.
For O=C(NCc1ccccc1)[C@@H]1CCCN1C(=O)[C@H]1CCCN1C(=O)c1ccc(F)cc1F the results were PRMT1 inh 2, rCAG RNA binder 2, UHRF1 binding -2, MBD2 DNA inh 0 and LEDGF integ inh 1.
O=C(CSCC(=O)c1ccccc1)Nc1ccccc1Cl was read as PRMT1 inh 99*, rCAG RNA binder -3, UHRF1 binding 15, MBD2 DNA inh 10, LEDGF integ inh -1, ABHD5-PLIN5 inh -3 and PRMT1 confirm 28*.
CCC(CO)Nc1cccc2c1S(=O)(=O)N(Cc1cn(Cc3ccc(Cl)cc3)nn1)Cc1ccccc1O2 (centres undefined) was read as PRMT1 inh -1, rCAG RNA binder 5, UHRF1 binding 8, MBD2 DNA inh -4 and LEDGF integ inh 3.
Screening Cc1ccc(C(=O)CC(=O)c2ccccc2)cc1 returned PRMT1 inh 0, rCAG RNA binder 5, UHRF1 binding -1, MBD2 DNA inh -2, LEDGF integ inh -1 and ABHD5-PLIN5 inh -5.
For CNC(=O)c1nnsc1S(=O)(=O)c1ccc(Cl)cc1 the results were PRMT1 inh 78*, rCAG RNA binder -1, UHRF1 binding -3, MBD2 DNA inh -3, LEDGF integ inh 1, ABHD5-PLIN5 inh 74* and PRMT1 confirm 72*.
`Cc1cc2cc(C(c3nnnn3Cc3ccco3)N3CCc4ccccc4C3)c(=O)[nH]c2cc1C` (centres undefined) gave PRMT1 inh 69*, rCAG RNA binder 26, UHRF1 binding -3, MBD2 DNA inh -8, LEDGF integ inh 13, ABHD5-PLIN5 inh -7 and PRMT1 confirm 66*.
For CC1CCN(CCCNS(=O)(=O)c2cc3c(cc2Br)CCN3C(=O)C2CC2)CC1 the results were PRMT1 inh -2, rCAG RNA binder 7, UHRF1 binding -3, MBD2 DNA inh 2 and LEDGF integ inh -2.
S=c1[nH]nc(Nc2cccc3ccccc23)s1 was read as PRMT1 inh 55*, rCAG RNA binder 3, UHRF1 binding -2, MBD2 DNA inh -2, LEDGF integ inh 0, ABHD5-PLIN5 inh -17 and PRMT1 confirm 42*.
`O=C1C(NS(=O)(=O)c2ccc(Br)cc2)=C(N2CCCCC2)C(=O)c2ccccc21` gave PRMT1 inh 3, rCAG RNA binder 8, UHRF1 binding -7, MBD2 DNA inh -8, LEDGF integ inh -5 and ABHD5-PLIN5 inh -13.
For O=C(O)CCN1C(=O)/C(=C2\C(=O)N(Cc3ccccc3Cl)c3ccccc32)SC1=S the results were PRMT1 inh 0, rCAG RNA binder 3, UHRF1 binding -2, MBD2 DNA inh 2, LEDGF integ inh -8 and ABHD5-PLIN5 inh -16.
`CC/C(=C/c1sc2ccccc2[n+]1CC)SC` gave PRMT1 inh 66*, rCAG RNA binder -4, UHRF1 binding -1, MBD2 DNA inh 0, LEDGF integ inh -3, ABHD5-PLIN5 inh -8 and PRMT1 confirm 7.
For CCc1c(O)nc(SCC(=O)Nc2nc3ccccc3s2)n(-c2ccccc2)c1=O the results were PRMT1 inh 38*, rCAG RNA binder 23, UHRF1 binding -1, MBD2 DNA inh 0, LEDGF integ inh 2, ABHD5-PLIN5 inh 4 and PRMT1 confirm 42*.
For O=C(NC1CCN(Cc2ccccc2)CC1)c1cccc(S(=O)(=O)Nc2ccc(SC(F)F)cc2)c1 the results were PRMT1 inh 41*, rCAG RNA binder 24, UHRF1 binding 7, MBD2 DNA inh 5, LEDGF integ inh -2, ABHD5-PLIN5 inh -10 and PRMT1 confirm 58*.
COc1ccc(-c2cc(-c3ccco3)[nH]c(=O)c2C#N)cc1OC was read as PRMT1 inh 27*, rCAG RNA binder 23, UHRF1 binding 1, MBD2 DNA inh -5, LEDGF integ inh 4, ABHD5-PLIN5 inh 13 and PRMT1 confirm 27*.
COc1cc(/C=C2/C(=N)N3N=C(CC(=O)N4CCOCC4)SC3=NC2=O)ccc1OCc1ccccc1F was read as ABHD5-PLIN5 inh 3.
`O=C(CNC(=O)c1ccccc1)NCC(=O)OCC(=O)c1ccc([N+](=O)[O-])cc1` gave PRMT1 inh 35*, rCAG RNA binder -2, UHRF1 binding -4, MBD2 DNA inh 2, LEDGF integ inh 1, ABHD5-PLIN5 inh -7 and PRMT1 confirm 49*.
COc1ccc(C=CC(=O)C=CC=Cc2ccccc2)cc1 was read as PRMT1 inh 6, rCAG RNA binder 12, UHRF1 binding 2, MBD2 DNA inh 2, LEDGF integ inh -4 and ABHD5-PLIN5 inh 6.
Screening Cc1ccc(S(=O)(=O)N2CCSC2c2ccco2)cc1 (centres undefined) returned PRMT1 inh 31*, rCAG RNA binder 8, UHRF1 binding 5, MBD2 DNA inh 5, LEDGF integ inh 4, ABHD5-PLIN5 inh -8 and PRMT1 confirm 8.
`Cn1c(=O)c2[nH]c(-c3ccccc3)c(O)c2n(C)c1=O` gave PRMT1 inh 76*, rCAG RNA binder -52, UHRF1 binding -4, MBD2 DNA inh -2, LEDGF integ inh -3, ABHD5-PLIN5 inh -2 and PRMT1 confirm 24*.
`O=C1c2ccccc2/C(=C\c2ccc(Br)nc2)N1c1ccccc1` gave PRMT1 inh 2, rCAG RNA binder 6, UHRF1 binding -4, MBD2 DNA inh 1 and LEDGF integ inh -3.
NS(=O)(=O)c1cc(C(=O)OC2CCOC2=O)ccc1Cl (centres undefined) was read as PRMT1 inh -2, rCAG RNA binder 1, UHRF1 binding -6, MBD2 DNA inh 2, LEDGF integ inh 1 and ABHD5-PLIN5 inh -3.
For C=CCn1c(Sc2ncc([N+](=O)[O-])s2)n[nH]c1=O the results were PRMT1 inh 75*, rCAG RNA binder 3, UHRF1 binding 1, MBD2 DNA inh -2, LEDGF integ inh 7, ABHD5-PLIN5 inh 4 and PRMT1 confirm 61*.

Screening results from PubChem.
